Screening data (PubChem)
NS1 inh: qHTS Assay for Inhibitors of Influenza NS1 Protein Function; Potency, µM (series often up to 46.1 µM), inactives show at the highest dose activity, positive = more growth; actives 0.4% (n = 270,000); AID 2326, 2010; calls by dose curve; note: actives are rising curves; nearly all actives have a fitted effect of over 50% in size
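Read-out: OD600 growth recovery of NS1-expressing budding yeast. Cells grown overnight at 30C in -URA glucose medium, washed, resuspended and diluted 1:100 in 2% galactose assay medium, pH 6.0. Same strain lacking NS1 served as positive control.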
Pf growth 48h: Primary qHTS for delayed death inhibitors of the malarial parasite plastid, 48 hour incubation; Potency, µM (top dose mostly 28.7 µM), without a hit: at the top dose activity change, negative = inhibition, actives largely listed as inhibitors; actives 5.9% (n = 310,000); P. falciparum luciferase growth in erythrocytes, 48 h; note: % is set by controls: 0 for no effect and ±100 for the full control effect
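First compound was added to culture medium, then infected red cells at 0.1% parasitemia and 2% hematocrit (final). After incubation at 37 C under 5% CO2, luciferase detection reagent was dispensed and light output recorded.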
Vaccinia mCherry: qHTS for Stage-Specific Inhibitors of Vaccinia Orthopoxvirus: mCherry Reporter Primary qHTS | Potency, µM (top dose mostly 36.5 µM), for inactives: top-dose activity change, negative = inhibition, actives largely listed as inhibitors | Vaccinia virus mCherry reporter infection, fluorescence | actives 0.63% (n = 310,000); calls by dose curve; tested in A549 cells; note: % is set by controls: 0 for no effect and ±100 for the full control effect; nearly all actives have a fitted effect of over 35% in size
HCV inh: qHTS Assay for Inhibitors of Hepatitis C Virus (HCV). Huh7.5.1 HCVcc-Cre infection, luciferase reporter, 44 h. Potency, µM (highest dose often 41.8 µM), for the others: top-dose activity change, negative = inhibition, hits mostly inhibitors. actives 3.4% (n = 340,000). AID 651820, 2012; note: % is set by controls: 0 for no effect and ±100 for the full control effect
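Luciferase read-out (15 sec integration) after a 15 min room-temperature substrate step quantifies HCVcc-Cre infection. Cells, 1,000 per well, had compound added 4 h post-plating, then virus at ~0.5 moi, and were cultured 44 h.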
Pf growth 96h: Primary qHTS for delayed death inhibitors of the malarial parasite plastid, 96 hour incubation. P. falciparum luciferase reporter growth, 96 h. Potency, µM (titrated, usually from 28.7 µM), without a hit: at the highest dose activity change, negative = inhibition, actives largely listed as inhibitors. actives 6.9% (n = 320,000). AID 504834, 2011; note: % is set by controls: 0 for no effect and ±100 for the full control effect
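Readout is luminescence from an integrated firefly luciferase in P. falciparum. Red cells, 2% hematocrit and 0.05% parasitemia final, were cultured with compound through two parasite generations (96 hours) at 37 C, 5% CO2.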
VACV Venus inh: qHTS for Stage-Specific Inhibitors of Vaccinia Orthopoxvirus: Venus Reporter Primary qHTS. Vaccinia virus Venus reporter expression, fluorescence. Potency, µM (highest dose often 36.5 µM), without a hit: at the top dose activity change, negative = inhibition, actives largely listed as inhibitors. actives 0.46% (n = 330,000); calls by dose curve; tested in A549 cells; note: % is set by controls: 0 for no effect and ±100 for the full control effect; nearly all actives have a fitted effect of over 30% in size
An asterisk follows results filed as active; i = inactive; ? = inconclusive; . = no result shown; [ ] = remark or other dose. Sampled rows, rich in hits. Any-hit rate of the full collection: about 11%. Unless noted, calls come from the whole dose curve; as a rule, active = well fitted inhibition curve with a large enough effect; inconclusive = small, poorly fitted or top-dose-only effect, or another doubt; inactive = no such curve, though single readings can be large or run the other way. Potency is the fitted concentration of half-maximal effect.

SMILES	NS1 inh	Pf growth 48h	Vaccinia mCherry	HCV inh	Pf growth 96h	VACV Venus inh
COc1ccc(CN2CCN(c3ccccc3OC)CC2)c(OC)c1	-2%	-9%	.	-11%	4%	.
O=C(CSc1ccccc1)Nc1ccc(Cl)c(S(=O)(=O)N2CCOCC2)c1	.	.	?	?	.	-5%
CCOC(=O)C1CCCN(C(=O)C2CCN(c3nnc(C)c4c(C)n(-c5ccccc5)nc34)CC2)C1 (configuration not stated)	.	.	-11%	.	.	-7%
Cc1ccccc1OCC(O)CN1CCN(CC(O)COc2ccccc2C)C(C)C1 (configuration not stated)	6%	9.3µM*	-5%	-16%	?	-24%
c1ccc(-c2nnnc3ccccc23)cc1	11%	-1%	-3%	37%	-4%	-14%
CCCSc1nnc(CSc2ncccn2)n1C	.	9%	0%	7%	4%	3%
O=C(CN1CCCCCC1)Nc1ccccc1[N+](=O)[O-]	-3%	21%	.	-10%	108%	.
COC(=O)c1ccc(C(=O)OC)c(NC(=O)CSCc2ccc(Cl)cc2)c1	-2%	0%	.	-28%	30%	-12%
COC(=O)c1c(C(=O)OC)c(-c2ccc(C)cc2)n2c1CS(=O)(=O)C2	5%	.	.	-14%	1.7µM*	-11%
CCN1CCN(c2cc(C)c3cc(NC(=O)CCC(=O)Nc4ccc(OC)cc4OC)ccc3n2)CC1	-1%	13µM*	-4%	?	?	-20%
CCc1ccc(C(O)(CNCc2ccccc2)c2ccccc2)cc1 (configuration not stated)	-4%	?	.	-2%	?	.
O=C(NCc1cccnc1)/C(=C/c1ccco1)NC(=O)c1ccccc1	7%	28%	.	-4%	12µM*	.
CNC1CCCN(c2c(F)cc3c(=O)c(C(=O)O)cn(C4CC4)c3c2OC)C1 (configuration not stated)	.	4.8µM*	.	.	4.3µM*	.
COCCn1c(-c2cccc([N+](=O)[O-])c2)nc2c1c(=O)[nH]c(=O)n2Cc1ccccc1	3%	?	-9%	-19%	12µM*	-5%
Cc1noc(C)c1CSCC(=O)Nc1cc(Cl)ccc1N1CCOCC1	-9%	-29%	-1%	.	?	-13%
O=C(CSc1nnnn1C1CCCCC1)NNC(=O)c1ccco1	2%	49%	.	3%	21%	.
COc1ccccc1-c1ccnc(-n2ncc(C(=O)NC3CCCN(Cc4ccccc4)C3)c2C)n1 (configuration not stated)	.	.	-16%	.	.	3%
Cc1c(C(=O)O)c(-c2ccccc2)nn1-c1ccccc1	11%	1%	.	2%	2.9µM*	-7%
CCOC(=O)N1CCC(N2Cc3cccc(C(=O)Nc4ccccc4OC)c3C2=O)CC1	20%	9.3µM*	.	-21%	?	.
COc1ccc(Cl)cc1NCCC(O)c1ccc(F)cc1 (configuration not stated)	-9%	-3%[0.00184 µM]	.	7.1µM*	-9%	.
CCOC(=O)N1CCN(C(=O)C2CCN(S(=O)(=O)c3c(C)cc(C)cc3C)CC2)CC1	-3%	.	.	-14%	?	.
CCC(=O)Nc1cccc(C(=O)OC)c1	-2%	46%	-16%	0%	-1%	-12%
Nc1nc(NCCc2ccccc2)nc(NCc2ccccc2)c1[N+](=O)[O-]	7%	9.3µM*	.	?	?	.
O=C1c2ccncc2C(=O)N1CO	4%	-7%	.	1%	10µM*	-10%
C=CCC[C@@H](Cc1ccc(F)cc1)C(=O)OC[C@@H](Cc1ccccc1)NC(=O)[C@H](CC=C)CC(=O)NCCO	.	.	-3%	7.1µM*	.	?
SMILES	NS1 inh	Pf growth 48h	Vaccinia mCherry	HCV inh	Pf growth 96h	VACV Venus inh
CCOC(=O)C1=C(c2ccccc2)NC(=S)NC1c1cc([N+](=O)[O-])ccc1OC (configuration not stated)	7%	12µM*	.	-17%	8%	-13%
O=C(O)c1cccc(C(=O)c2cccc(C(=O)O)c2)c1	10%	28%	-1%	12%	-1%	-4%
O=C(Nc1ccc(NC(=O)c2ccc([N+](=O)[O-])o2)cc1Cl)c1ccco1	3%	12µM*	-22%	?	19%	-18%
Cc1c(C#N)c(N)nc2c3c(sc12)NC(=O)CC3c1ccc(Cl)cc1 (configuration not stated)	5%	?	?	22µM*	-13%	?
O=C(Nc1ccccc1)c1ccc(S(=O)(=O)N2CCCCC2)cc1	-30%	?	-12%	?	?	-16%
CC(C)Oc1ccc(S(=O)(=O)N2CCOCC2)cc1NC(=O)C(C)Oc1ccc(F)cc1 (configuration not stated)	.	13µM*	-5%	?	?	-13%
Cc1noc(NS(=O)(=O)c2ccc(NC(=O)COc3ccc(C#N)cc3)cc2)c1C	.	.	-10%	-3%	.	-6%
O=C(O)c1ccc(COc2ccc3ccccc3c2/C=C2/NC(=O)N(Cc3ccc(F)cc3)C2=O)cc1	14%	8.3µM*	-6%	23%	32%	-6%
COc1cc(OC)cc(OCC(O)Cn2cnc(-c3ccccc3)c2)c1 (configuration not stated)	-24%	13µM*	-1%	?	1%	-20%
CCCC[n+]1ccn(-c2nc3c([N+](=O)[O-])cccc3n2C)c1	4%	13µM*	.	1%	2.1µM*	.
Cc1cc(C)n(S(=O)(=O)c2ccc(Cl)c(Cl)c2Cl)n1	-42%	-10%	.	-11%	?	.
CN1CCN(C(=O)c2ccc3c(c2)NC(=O)/C(=C/c2ccccc2)S3)CC1	-5%	?	.	11µM*	?	.
Cc1noc(/C=C/N(C)C)c1S(=O)(=O)N1CCCC(C(=O)N2CCCCC2)C1 (configuration not stated)	28%	9.3µM*	-3%	-2%	-5%	-3%
Cc1c(NC(=O)NCCN2C(=O)C3C4C=CC(C4)C3C2=O)c(=O)n(-c2ccccc2)n1C (configuration not stated)	-1%	.	-4%	5%	15µM*	10%
CCOC(=O)C1(CCOc2ccccc2)CCN(Cc2cccc(OC)c2OC)CC1	-9%	?	-5%	28µM*	10µM*	-15%
CCOC(=O)c1c(NC(=O)CSc2nnc3c(n2)[nH]c2ccccc23)sc2c1CCN(C)C2	.	.	-15%	7.1µM*	.	-9%
CC(=O)NC1CCC(OC(=O)Nc2ccccc2)CC1 (configuration not stated)	.	.	-15%	-19%	.	-8%
COc1ccc(N(CCCN2C(=O)c3cccc4cccc(c34)C2=O)C(=O)c2cccs2)cc1	12%	-13%	.	?	?	.
